PfHsp40 yeast = rescue of yeast from PfHsp40 toxicity, primary screen, S. cerevisiae, ATP luminescence; 340,000 compounds, 0.68% hits; growth rescue, % at 12.5 µM; S. cerevisiae expressing PfHsp40, growth rescue; AID 504582, 2011; in the data active means growth rescue above about 28%, passing the limit was not always enough;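 further: yeast W303a lacking pdr1 and pdr3 grown in galactose medium; growth measured after three days at 30 °C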
SARS 3CLpro inh-1 = SARS-CoV 3CLpro protease inhibitors, primary screen, biochemical, quenched FRET. Replicase polyprotein 1ab (Severe acute respiratory syndrome coronavirus), P0C6X7. recombinant SARS-CoV 3CLpro, quenched FRET peptide cleavage. inhibition, % at 6 µM. 290,000 compounds, 0.14% hits. AID 1706, 2009; in the data active means inhibition above about 12%
Sa ugtP lethal = growth inhibition of ugtP-null S. aureus, primary screen, RN4220 ugtP deletion, OD600; 16 h; growth inhibition, % (concentration not given with the values); 330,000 compounds, 0.54% hits; in the data active means growth inhibition above about 68%
RN4220 kill = growth inhibition of S. aureus RN4220, primary screen, OD600; inhibition, % (no concentration beside the values); 330,000 compounds, 0.33% hits; 16 h; in the data active means inhibition above about 85%
BJeLR viability = MLPCN primary cell-based screen for lethality selective to Ras in HRASV12 cells. inhibition, % (no concentration beside the values). AID 1554, 2009. 300,000 compounds, 0.17% hits. BJeLR (HRASV12) viability, CellTiter-Glo ATP luminescence, 48 h; in the data active means inhibition above about 50%
SARS 3CLpro inh-2 = confirmation of SARS coronavirus 3C-like protease inhibitors, retest, confirmation, biochemical; 380 compounds, 36% hits; inhibition, % at 6 µM; QFRET protease activity assay, 3CLpro; AID 1879, 2009; shares compounds with SARS 3CLpro inh-1; in the data active means inhibition above about 13%
A number is an active result. Shown are actives, neighbours in structure and some others; about 1.3% of the full set was active somewhere.

How did COc1ccc(C(C)C)cc1S(=O)(=O)N1CCC(C(=O)NCC2CCCO2)CC1 (stereo unspecified) do in these assays?
PfHsp40 yeast: inactive; SARS 3CLpro inh-1: inactive; Sa ugtP lethal: inactive; RN4220 kill: inactive; BJeLR viability: inactive

What do the screens show for `CC(=O)Nc1ccc(C=NNC(=O)CNC(=O)c2ccccc2)cc1`?
Sa ugtP lethal: inactive; RN4220 kill: inactive

Results for CC(C)(C)OC(=O)NCc1ccc(CNC(=O)c2[nH]cnc2C(=O)N[C@@H](Cc2ccccc2)C(=O)OC(C)(C)C)cc1 ?
PfHsp40 yeast: inactive; SARS 3CLpro inh-1: 15; BJeLR viability: inactive; SARS 3CLpro inh-2: inactive

Results for NC(=S)N/N=C/c1ccc(C23CC4CC(CC(C4)C2)C3)cc1 ?
SARS 3CLpro inh-1: 14; BJeLR viability: inactive; SARS 3CLpro inh-2: inactive

How did O=C(Cn1c(=O)oc2ccccc21)Nc1nc(-c2ccc(Br)cc2)cs1 do in these assays?
PfHsp40 yeast: inactive; SARS 3CLpro inh-1: inactive; BJeLR viability: inactive

How did Cc1sc2ncnc(N/N=C/c3cccc(O)c3)c2c1C do in these assays?
PfHsp40 yeast: inactive; SARS 3CLpro inh-1: inactive; BJeLR viability: inactive

How did CCc1nnc(NS(=O)(=O)c2ccc(NC(=O)/C=C/c3ccc(F)cc3)cc2)s1 do in these assays?
PfHsp40 yeast: inactive; SARS 3CLpro inh-1: 13; Sa ugtP lethal: inactive; RN4220 kill: inactive; BJeLR viability: inactive; SARS 3CLpro inh-2: inactive

How did O=C(Nc1nc(-c2cccs2)cs1)c1ccc(Cl)cc1 do in these assays?
PfHsp40 yeast: inactive; SARS 3CLpro inh-1: 13; Sa ugtP lethal: inactive; RN4220 kill: inactive; BJeLR viability: inactive; SARS 3CLpro inh-2: inactive

Results for CC(=O)OCC(=O)NCCCOc1cccc(CN2CCCCC2)c1 ?
PfHsp40 yeast: inactive; Sa ugtP lethal: inactive; RN4220 kill: inactive; BJeLR viability: inactive

What do the screens show for `Cc1cc(C(=O)c2ccccc2)c(NC(=O)CCl)s1`?
PfHsp40 yeast: inactive; SARS 3CLpro inh-1: 76; Sa ugtP lethal: inactive; RN4220 kill: inactive; BJeLR viability: inactive; SARS 3CLpro inh-2: 81

How did COc1ccc(C(=O)OC2C[C@H]3CC[C@H](C2)N3C)cc1OC (stereo partly specified) do in these assays?
PfHsp40 yeast: inactive

What do the screens show for `O=C(CCl)Nc1ccccc1C(=O)c1ccccc1`?
PfHsp40 yeast: inactive; SARS 3CLpro inh-1: 13; Sa ugtP lethal: inactive; RN4220 kill: inactive; BJeLR viability: inactive; SARS 3CLpro inh-2: inactive

How did O=C1NC(=O)N(c2ccccc2F)C(=O)/C1=C/c1cn(CC(=O)N2CCOCC2)c2ccccc12 do in these assays?
SARS 3CLpro inh-1: 18; Sa ugtP lethal: inactive; RN4220 kill: inactive; BJeLR viability: inactive; SARS 3CLpro inh-2: 18

What do the screens show for `COC1C(OC(=O)c2ccc(C)[nH]2)C(O)C(Oc2ccc3c(O)c(NC(=O)c4ccc(O)c(CC=C(C)C)c4)c(=O)oc3c2Cl)OC1(C)C` (stereo unspecified)?
PfHsp40 yeast: inactive; SARS 3CLpro inh-1: 13; Sa ugtP lethal: 100; RN4220 kill: 94; SARS 3CLpro inh-2: inactive

How did O=C1C(C2=NC(c3ccccn3)C3C(=O)N(c4ccccc4)C(=O)C23)=C(O)c2ccccc21 (stereo unspecified) do in these assays?
PfHsp40 yeast: inactive; SARS 3CLpro inh-1: 80; Sa ugtP lethal: inactive; RN4220 kill: inactive; BJeLR viability: inactive; SARS 3CLpro inh-2: inactive

Results for CCCCCc1c2c(cc(O)c1C(=O)O)OC(=O)c1c(cc(OC)cc1C(=O)CCCC)O2 ?
PfHsp40 yeast: inactive; SARS 3CLpro inh-1: 15; Sa ugtP lethal: inactive; RN4220 kill: inactive; BJeLR viability: inactive; SARS 3CLpro inh-2: inactive

Results for CC(C)(C)OC(=O)NCc1ccc(CNC(=O)c2[nH]cnc2C(=O)N[C@@H](Cc2ccccc2)C(=O)OCc2ccccc2)cc1 ?
PfHsp40 yeast: inactive; SARS 3CLpro inh-1: 14; BJeLR viability: inactive; SARS 3CLpro inh-2: inactive

Results for CC(C)(C)OC(=O)CNC(=O)c1[nH]cnc1C(=O)NC(c1ccccc1)c1ccccc1 ?
PfHsp40 yeast: inactive; SARS 3CLpro inh-1: 13; Sa ugtP lethal: inactive; RN4220 kill: inactive; BJeLR viability: inactive; SARS 3CLpro inh-2: inactive

What do the screens show for `Cc1ccc(N(C)S(=O)(=O)c2cc(-c3cnc(C4CC4)o3)ccc2C)cc1`?
PfHsp40 yeast: inactive; SARS 3CLpro inh-1: inactive; Sa ugtP lethal: inactive; RN4220 kill: inactive; BJeLR viability: inactive

Source: PubChem BioAssay
